{"source": "PubChem BioAssay (Tox21)", "note": "Inconclusive results are not listed. A number with no mark means an inactive call. The source made the active and inactive calls. The call rests on the fitted dose curve; in most records, active means well fitted activation curve with a large enough effect in the repeat runs; inconclusive means weak or mixed curves; inactive means no such curve, though single readings can be large or run the other way. On the % scale 0 is the no-effect control and ±100 the full control effect; potency means the concentration at half of the fitted maximal effect.", "data": [{"target": "Nuclear receptor subfamily 1 group I member 2 (Homo sapiens) (UniProt O75469)", "sequence (O75469 whole entry, looked up)": "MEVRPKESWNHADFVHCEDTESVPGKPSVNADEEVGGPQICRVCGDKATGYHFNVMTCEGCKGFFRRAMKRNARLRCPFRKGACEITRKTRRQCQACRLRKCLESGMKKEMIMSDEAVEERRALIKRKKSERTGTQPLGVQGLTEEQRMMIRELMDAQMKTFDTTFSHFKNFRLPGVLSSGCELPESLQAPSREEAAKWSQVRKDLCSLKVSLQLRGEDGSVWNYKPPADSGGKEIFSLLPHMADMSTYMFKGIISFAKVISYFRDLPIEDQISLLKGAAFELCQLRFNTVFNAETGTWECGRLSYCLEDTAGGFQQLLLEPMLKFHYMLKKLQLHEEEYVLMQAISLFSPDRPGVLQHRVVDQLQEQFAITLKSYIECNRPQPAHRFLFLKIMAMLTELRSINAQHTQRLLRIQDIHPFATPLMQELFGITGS", "test": "Human pregnane X receptor (PXR) small molecule agonists, qHTS assay (AID 1346982); further: nearly all actives have a fitted effect of over 35% in size", "conditions": "PXR-Luc HepG2, CYP3A4 luciferase reporter, 24 h; series mostly up to 92.4 µM; activation: at the top concentration", "description": "National Center for Advancing Translational Sciences [NCATS]\nNIH Chemical Genomics Center [NCGC]\nU.S. Environmental Protection Agency [EPA]\nNational Institutes of Environmental Health Sciences [NIEHS]\nNational Toxicology Program [NTP]\nThe human pregnane X receptor (hPXR) regulates the expression of several drug metabolizing enzymes and induction of these proteins is a major mechanism for developing drug resistance in cancer. One such key enzyme catalyzing the drug metabolism is cytochrome P450 3A4 (CYP3A4). Changes in CYP3A4 expression affect drug metabolism, thereby reducing the therapeutic efficacy and altering toxicological response to a drug and which finally causes adverse drug interaction. To screen Tox21 libraries for compounds that activate hPXR-mediated CYP3A4 gene expression, PXR-Luc HepG2 cells were used.\nPXR-Luc HepG2 cells were dispensed at 2,000 per well in 5uL of assay medium containing 5% charcoal-stripped FBS into white solid bottom 1536-well plates (Corning Life Sciences, Corning, NY) using a Multidrop Combi (Thermo Scientific, Waltham, MA) dispenser. The assay plates were incubated at 37 C and 5% CO2 for 5hr, and then 23nL of compounds dissolved in DMSO and positive control were transferred using a Pintool station (Wako, San Diego, CA). The assay plates were incubated at 37C and 5% CO2 for 24hr. For luciferase read, 4uL of ONE-Glo reagent (Promega Corporation, Madison, WI) was added to each well of the assay plates using Flying Reagent Dispenser (FRD, Aurora Discovery, San Diego, CA) and incubated the assay plates at room temperature for 30min. The luminescence signal was quantified using a ViewLux plate reader (Perkin Elmer, Shelton, CT).", "values": [{"smiles": "COc1cccc(OC)c1", "activation": "-1.78%"}, {"smiles": "CSc1nc(NC2CC2)nc(NC(C)(C)C)n1", "Potency": "21.7 µM (active)"}, {"smiles": "NCC[C@H](O)C(=O)N[C@@H]1C[C@H](N)[C@@H](O[C@H]2O[C@H](CN)[C@@H](O)[C@H](O)[C@H]2O)[C@H](O)[C@H]1O[C@H]1O[C@H](CO)[C@@H](O)[C@H](N)[C@H]1O", "activation": "-0.318% [at 0.349 µM]"}, {"smiles": "CCCC(C)CO", "note": "(stereo not given)", "activation": "15.8%"}, {"smiles": "CCCCCCCCC=O", "activation": "10.6%"}, {"smiles": "CCCCc1ccc2cccc(S(=O)(=O)O)c2c1", "activation": "45%"}, {"smiles": "CC(C)[C@H](N)C(=O)OCCOCn1cnc2c(=O)[nH]c(N)nc21", "activation": "0.836% [at 42.5 µM]"}, {"smiles": "CO[Si](CCCNCCC[Si](OC)(OC)OC)(OC)OC", "activation": "4.95%"}, {"smiles": "C#CC(C)(O)CC(C)C", "note": "(stereo not given)", "activation": "-5.1%"}, {"smiles": "CCCCCCCCCCCl", "activation": "-0.498%"}, {"smiles": "CCCOc1ccccc1-c1nc2n[nH]nc2c(=O)[nH]1", "activation": "0.373% [at 42.5 µM]"}, {"smiles": "c1ccc2cnncc2c1", "activation": "4.09%"}, {"smiles": "C=CCOCC(O)CS(=O)(=O)O", "note": "(stereo not given)", "activation": "5.42%"}, {"smiles": "Cc1cc(C)c(NC(=O)CN(CC(=O)O)CC(=O)O)c(C)c1Br", "activation": "-11.5% [at 42.5 µM]"}, {"smiles": "CC(C)=CCC/C(C)=C/C(=O)O", "activation": "8.59%"}, {"smiles": "CC(=O)N[C@@H](CCC(N)=O)C(=O)O", "activation": "-0.634% [at 42.5 µM]"}, {"smiles": "Cc1ccc(N)cc1[N+](=O)[O-]", "Potency": "10.9 µM (active)"}, {"smiles": "CCCC=O", "activation": "2.34%"}, {"smiles": "FC(F)(F)C(F)(F)C(F)(F)C(F)(F)C(F)(F)C(F)(F)C(F)(F)C(F)(F)C(F)(F)C(F)(F)F", "activation": "-1.65% [at 8.39 µM]"}, {"smiles": "C=C(C)C(=O)NCCC[N+](C)(C)C", "activation": "8.53%"}, {"smiles": "C=C(C)C1CC=C(C)C(O)C1", "note": "(stereo not given)", "Potency": "48.8 µM (active)"}, {"smiles": "Oc1cc(O)c2c(c1)O[C@H](c1ccc(O)c(O)c1)[C@H](O)C2", "activation": "1.77% [at 42.5 µM]"}, {"smiles": "CCCCCN(CCCCC)C(=O)C(CCC(=O)O)NC(=O)c1ccc(Cl)c(Cl)c1", "note": "(stereo not given)", "activation": "0.564% [at 42.5 µM]"}, {"smiles": "COC(=O)CCCCCCCCC(=O)OC", "activation": "1.33%"}, {"smiles": "OCCCCCCO", "activation": "22.6%"}, {"smiles": "COc1ccc2cc(C=O)ccc2c1", "activation": "-2.52% [at 42.5 µM]"}, {"smiles": "c1cc(CN2CCCCC2)cc(OCCCNc2nc3ccccc3s2)c1", "Potency": "5.31 µM (active)"}, {"smiles": "C=C(C)[C@H]1CC=C(C)CC1", "Potency": "61.1 µM (active)"}, {"smiles": "CC(=O)OC(C)(C)C", "activation": "6.93%"}, {"smiles": "CCCCCOC(=O)Nc1nc(=O)n([C@@H]2O[C@H](C)[C@@H](O)[C@H]2O)cc1F", "activation": "-11.1% [at 42.5 µM]"}, {"smiles": "C=C[Si](OC)(OC)OC", "activation": "1.79%"}, {"smiles": "CCN(CC)C(=O)c1ccc(O)c(OC)c1", "activation": "-3.14% [at 42.5 µM]"}, {"smiles": "Fc1ccccc1-c1ccccc1", "activation": "3.46%"}, {"smiles": "O=C(O)CCNC(=O)c1ccc(N=Nc2ccc(O)c(C(=O)O)c2)cc1", "activation": "-1.58% [at 42.5 µM]"}, {"smiles": "NC(=O)c1ncn([C@@H]2O[C@H](CO)[C@@H](O)[C@H]2O)c1N", "activation": "-10.6% [at 42.5 µM]"}, {"smiles": "N#CCN(CC#N)CCN(CC#N)CC#N", "activation": "0.186%"}, {"smiles": "Cc1c(F)cc2c(=O)c(C(=O)O)cn3c2c1CCC3C", "note": "(stereo not given)", "activation": "-1.55% [at 42.5 µM]"}, {"smiles": "O=C(O)c1ccccc1S", "activation": "-2.85% [at 42.5 µM]"}, {"smiles": "NC1CCN(c2cccc(Cl)n2)CC1", "activation": "-14.7% [at 42.5 µM]"}, {"smiles": "C#CC(O)CCCCC", "note": "(stereo not given)", "activation": "-4.83%"}]}]}
